Source: PubChem (National Center for Advancing Translational Sciences (NCATS))
HT1080NT lethal: qHTS for induction of synthetic lethality in tumor cells producing 2HG: qHTS for the HT-1080-NT fibrosarcoma cell line. AID 686970, 2013. 360,000 compounds, 1.6% hits. Potency, µM (highest dose often 46.1 µM), hits mostly cytotoxic. HT-1080-NT fibrosarcoma viability, CellTiter-Glo ATP luminescence, 48 h;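 further: NT is the 2HG producing partner of a matched IDH1 knockdown line; nearly all actives have a fitted effect of over 55% in size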
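750 cells/well, RPMI + 5% FBS; 2 h settle, compound pin-transfer, 48 h at 37 degrees C. CellTiter-Glo 10 min RT, luminescence. Normalized to DMSO and media-only wells.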
HepG2 tox-1: qHTS for Inhibitors of TGF-b: Cytotox Counterscreen. Potency, µM (doses to about 46.1 µM), usual class: cytotoxic. 410,000 compounds, 0.76% hits. HepG2 CAGA-GFP viability, ATP luminescence, 18 h
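HepG2 CAGA-GFP cells (1000/well, DMEM with 1% FBS) received compound, then TGF-beta at 500 pg/mL final, and were incubated 18 hours at 37 degrees C. Viability was read by CellTiter-Glo luminescence. Media-only wells were set as complete cell-killing and DMSO as no toxicity.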
ATXN viability: Viability Counterscreen for Primary qHTS for Inhibitors of ATXN expression; S2 cells (HEK-293 line with an ATXN2-luciferase reporter) viability, CellTiter-Fluor protease fluorescence, 24 h; Potency, µM (doses to about 56.7 µM), most hits filed as cytotoxic; 400,000 compounds, 0.49% hits; AID 651635, 2014; further: nearly all actives have a fitted effect of over 40% in size
ATXN2 expr inh: Primary qHTS for Inhibitors of ATXN expression | HEK-293 ATXN2-luciferase reporter, luminescence, 24 h | Potency, µM (titrated, usually from 57 µM), actives largely listed as inhibitors | 360,000 compounds, 0.72% hits; further: nearly all actives have a fitted effect of over 55% in size
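ATXN2-luciferase reporter cells (luciferase flanked by upstream and downstream ATXN2 gene portions) were treated 24 h at 37 °C with compounds at up to 57 uM. SteadyGlo luminescence gave expression; GF-AFC fluorescence gave viability.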
TGFb SMAD3 inh: qHTS for Inhibitors of TGF-b; HepG2 CAGA-GFP TGF-b/SMAD3 reporter, GFP fluorescence, 18 h; TGF-beta stimulated, 500 pg/mL final; Potency, µM (doses to about 46.1 µM), actives largely listed as inhibitors; 410,000 compounds, 1.2% hits; AID 588855, 2011; further: nearly all actives have a fitted effect of over 65% in size
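Inhibition of TGF-beta-driven CAGA-GFP reporter expression in HEPG2 cells is measured by cellular GFP fluorescence after 18 h stimulation with 500 pg/mL recombinant TGF-beta in 1% FBS medium at 37 degrees C.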
HT1080 IDH1KD tx: qHTS for induction of synthetic lethality in tumor cells producing 2HG: qHTS for the HT-1080-IDH1KD cell line; Potency, µM (titrated, usually from 46.1 µM), hits mostly cytotoxic; 360,000 compounds, 2% hits; HT-1080 IDH1 knockdown viability, ATP luminescence, 48 h
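Cytotoxicity counter-line: IDH1KD HT-1080, 48 h, CellTiter-Glo. Curves classed by r2, magnitude and activity.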
TGFb CAGA inh: qHTS for Inhibitors of TGF-b: Confirmation of Cherry Picks | shares compounds with TGFb SMAD3 inh | HepG2 CAGA-GFP TGF-b reporter, GFP fluorescence, 18 h; cells stimulated with TGF-beta, 500 pg/mL | Potency, µM (highest dose often 46.1 µM), hits mostly inhibitors | 1,600 compounds, 63% hits | AID 720534, 2013; further: nearly all actives have a fitted effect of over 65% in size
HepG2 tox-2: qHTS for Inhibitors of TGF-b: Cytotox Counterscreen for Cherry Picks. 1,600 compounds, 27% hits. HepG2 CAGA-GFP viability, ATP luminescence, 18 h; cells stimulated with TGF-beta, 500 pg/mL. Potency, µM (titrated, usually from 46.1 µM), hits mostly inhibitors. shares compounds with TGFb SMAD3 inh; further: nearly all actives have a fitted effect of over 70% in size
CCL64 TGFb inh: qHTS for Inhibitors of TGF-b: CCL64 Cells Orthogonal Assay for Cherry Picks; shares compounds with TGFb SMAD3 inh; CCL64 CAGA-GFP reporter, TGF-b stimulated, GFP fluorescence, 18 h; Potency, µM (highest dose often 46.1 µM), hits mostly inhibitors; 1,600 compounds, 41% hits; further: nearly all actives have a fitted effect of over 65% in size
COP TGFb inh: qHTS for Inhibitors of TGF-b: Hit Validation in HepG2 Cells using COP promoter. AID 720537, 2013. shares compounds with TGFb SMAD3 inh. 1,600 compounds, 3% hits. Potency, µM (titrated, usually from 46.1 µM), usual class: inhibitors. HepG2 COP-GFP TGF-b reporter, GFP fluorescence, 18 h; cells stimulated by added recombinant TGF-beta; further: nearly all actives have a fitted effect of over 70% in size
Hits are given with their value; 0 = inactive; ? = inconclusive; - = no result shown. Hits are enriched below; roughly 3.8% of the tested compounds scored in any of these assays. The call rests on the fitted dose curve; in most records, active means well fitted curve in the direction sought with a large enough effect; inconclusive means small, poorly fitted or top-dose-only effect, or another doubt; inactive means no such curve, though single readings can be large; an effect the other way counts as inactive or inconclusive.

SMILES	HT1080NT lethal	HepG2 tox-1	ATXN viability	ATXN2 expr inh	TGFb SMAD3 inh	HT1080 IDH1KD tx	TGFb CAGA inh	HepG2 tox-2	CCL64 TGFb inh	COP TGFb inh
COc1cc(=O)n2c(c1C(=O)N(C)Cc1nonc1C)CCN(C(=O)c1cc(C)ccc1C)CC2	-	-	0	-	-	-	-	-	-	-
CCC(=O)N[C@@H]1c2ccccc2C2(CCN(Cc3cnc(N(C)C)s3)CC2)[C@H]1OC	-	-	0	-	-	-	-	-	-	-
Cc1ccc(OCC(=O)NCC2(N3CCOCC3)CCCCC2)cc1C	-	0	-	-	0	-	-	-	-	-
COc1ccc(C(=O)NCC(c2ccc3c(c2)OCO3)N2CCN(C)CC2)cc1OC (configuration not stated)	-	0	0	0	0	-	-	-	-	-
CCCCCCCCNc1ccc(/C=C/c2ccnc3ccccc23)cc1	-	0	-	-	0	-	-	-	-	-
S=C1SCN(CCc2ccccc2)CN1CCc1ccccc1	0	0	?	-	?	0	-	-	-	-
Cc1cc(C)c(S(=O)(=O)Nc2ccc3c4c(cccc24)CC3)c(C)c1	?	0	?	0	8.91µM	1.03µM	11.6µM	?	9.2µM	0
C[n+]1c(-c2ccccc2)cc2c(=Cc3ccc([N+](=O)[O-])cc3)c3ccccc3n21	?	0	?	?	?	?	-	-	-	-
O=[N+]([O-])c1cnc(Sc2ccncn2)s1	5.8µM	0	3.16µM	-	2.24µM	16.4µM	3.66µM	2.91µM	2.06µM	3.66µM
Cc1ccc2nc(/N=C(\N)NC(=O)NC3CCCCC3)nc(C)c2c1	14.6µM	0	28.2µM	?	10µM	23.1µM	11.6µM	?	16.4µM	0
c1ccc(-c2nc3nonc3nc2-c2ccccc2)cc1	0	10µM	?	?	8.91µM	?	14.6µM	?	?	?
COc1ccccc1C(=O)Nc1c(C(=O)N(CCN(C)C)Cc2ccco2)oc2ccccc12	0	0	0	0	?	?	-	-	-	-
CC(C)(C)c1ccc(OCCNC(=S)Nc2ccccc2)cc1	?	0	0	0	14.1µM	16.4µM	?	?	?	0
Cc1nnc(SCC(=O)N/N=C/c2cn(-c3ccccc3)nc2-c2ccccc2)n1-c1ccccc1	?	0	?	0	7.08µM	?	?	0	?	0
CS(=O)(=O)OCCCNCCCOS(C)(=O)=O	-	-	0	-	-	-	-	-	-	-
Cc1ccc(-n2c(C)cc(/C=C3\SC(=O)NC3=O)c2C)cc1	0	0	0	0	0	0	-	-	-	-
O=C(c1cnn(-c2nccc(-c3ccccc3F)n2)c1C1CC1)N1CCN(CCO)CC1	-	-	0	-	-	-	-	-	-	-
c1ccc(-c2csc3ncnc(NCC4COc5ccccc5O4)c23)cc1 (configuration not stated)	0	0	?	?	3.55µM	0	2.59µM	?	14.6µM	0
FC(F)Oc1ccc(NC(=S)NC23CC4CC(CC(C4)C2)C3)cc1	?	0	0	0	12.6µM	?	?	?	?	0
CN(C)CCC(=O)C(Cc1ccccc1)c1ccccc1 (configuration not stated)	0	20µM	0	0	7.94µM	?	4.11µM	14.6µM	10.3µM	?
Cc1cccc(NC(=O)/C=C/c2ccc(Cl)cc2)n1	0	0	0	0	0	?	-	-	-	-
O=C(Nc1ccc(F)cc1)C(c1ccccc1)N1CCN(c2ccncc2)CC1 (configuration not stated)	0	-	-	-	-	0	-	-	-	-
